Data: PubChem BioAssay AID1159580 (chemical genetic matrix, 2015)
In all, about 5,500 compounds went through this assay and about 2,000 (36%) were called active. About 18% were inconclusive and are not listed. No stated cut-off is given here; in the data, active means normalized growth mostly below about 0.91 (no sharp cut-off); inconclusive means no clear call, values can overlap the other calls; inactive means mostly above about 0.92. The list shows a part of the results.

Experiment: chemical genetic growth profiling, strain panel (AID 1159580);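 further: tested at 20 µM; growth read once vehicle control cultures reached saturation at 30 °C; 1 = growth at the plate median or of vehicle wells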
Settings: growth OD
[1] = S. cerevisiae deletion strains, locus YAL013W, strain DEP1, stronger effect = lower value
[2] = S. cerevisiae deletion strains, locus YDR150W, strain NUM1, stronger effect = lower value
[3] = S. cerevisiae deletion strains, locus YGR078C, strain PAC10, stronger effect = lower value
[4] = S. cerevisiae deletion strains, locus YGR229C, strain SMI1, stronger effect = lower value
[5] = S. cerevisiae deletion strains, locus YJR075W, strain HOC1, stronger effect = lower value
[6] = S. cerevisiae deletion strains, locus YMR263W, strain SAP30, stronger effect = lower value
[7] = S. cerevisiae deletion strains, locus YNL128W, strain TEP1, stronger effect = lower value
[8] = S. cerevisiae deletion strains, locus YPL055C, strain LGE1, stronger effect = lower value
[9] = S. cerevisiae deletion strains, locus YPL241C, strain CIN2, stronger effect = lower value
[10] = S. cerevisiae deletion strains, locus YAL040C, strain CLN3, stronger effect = lower value
[11] = S. cerevisiae deletion strains, locus YCL061C, strain MRC1 (second series), stronger effect = lower value
[12] = S. cerevisiae deletion strains, locus YDR363W, strain ESC2, stronger effect = lower value
[13] = S. cerevisiae deletion strains, locus YER002W, strain NOP16, stronger effect = lower value
[14] = S. cerevisiae deletion strains, locus YNL175C, strain NOP13, stronger effect = lower value
[15] = S. cerevisiae deletion strains, locus YNL197C, strain WHI3, stronger effect = lower value
[16] = S. cerevisiae deletion strains, locus YNL224C, strain SQS1, stronger effect = lower value
[17] = S. cerevisiae deletion strains, locus YOR083W, strain WHI5 (second series), stronger effect = lower value

Measured: normalized growth

C#CCOS(=O)OC1CCCCC1Oc1ccc(C(C)(C)C)cc1 (configuration not stated)
inactive: [1] 1.01 | S. cerevisiae deletion strains, locus YBR021W, strain FUR4, stronger effect = lower value 1.03 | S. cerevisiae deletion strains, locus YBR229C, strain ROT2, stronger effect = lower value 1.02 | S. cerevisiae deletion strains, locus YCL029C, strain bik1, stronger effect = lower value 1.01 | S. cerevisiae deletion strains, locus YDL035C, strain GPR1, stronger effect = lower value 1 | S. cerevisiae deletion strains, locus YDL074C, strain BRE1, stronger effect = lower value 1.07 | S. cerevisiae deletion strains, locus YDL101C, strain DUN1, stronger effect = lower value 1.02 | S. cerevisiae deletion strains, locus YDL134C, strain PPH21, stronger effect = lower value 1.02 | S. cerevisiae deletion strains, locus YDL185W, strain tfp1, stronger effect = lower value 0.982 | S. cerevisiae deletion strains, locus YDL192W, strain arf1, stronger effect = lower value 1 | S. cerevisiae deletion strains, locus YDR101C, strain arx1, stronger effect = lower value 0.987 | [2] 1.02 | S. cerevisiae deletion strains, locus YDR162C, strain NBP2, stronger effect = lower value 1.02 | S. cerevisiae deletion strains, locus YDR318W, strain mcm21, stronger effect = lower value 1 | S. cerevisiae deletion strains, locus YDR388W, stronger effect = lower value 0.994 | S. cerevisiae deletion strains, locus YDR502C, strain sam2, stronger effect = lower value 0.993 | S. cerevisiae deletion strains, locus YEL061C, strain CIN8, stronger effect = lower value 1.01 | S. cerevisiae deletion strains, locus YER110C, stronger effect = lower value 0.998 | S. cerevisiae deletion strains, locus YER155C, strain BEM2, stronger effect = lower value 1.02 | S. cerevisiae deletion strains, locus YER167W, strain BCK2, stronger effect = lower value 1.01 | S. cerevisiae deletion strains, locus YGL078C, strain dbp3, stronger effect = lower value 0.977 | S. cerevisiae deletion strains, locus YGL086W, strain mad1, stronger effect = lower value 1 | S. cerevisiae deletion strains, locus YGL248W, strain PDE1, stronger effect = lower value 1.02 | [3] 1.02 | S. cerevisiae deletion strains, locus YGR135W, strain pre9, stronger effect = lower value 1 | [4] 1.04 | S. cerevisiae deletion strains, locus YGR252W, strain gcn5, stronger effect = lower value 0.987 | S. cerevisiae deletion strains, locus YHR030C, strain SLT2, stronger effect = lower value 1.02 | S. cerevisiae deletion strains, locus YHR079C, strain IRE1 (second series), stronger effect = lower value 0.994 | S. cerevisiae deletion strains, locus YHR094C, strain hxt1, stronger effect = lower value 0.988 | S. cerevisiae deletion strains, locus YHR129C, strain ARP1, stronger effect = lower value 1.02 | S. cerevisiae deletion strains, locus YHR200W, strain rpn10, stronger effect = lower value 0.99 | S. cerevisiae deletion strains, locus YIL066C, strain RNR3, stronger effect = lower value 1.02 | S. cerevisiae deletion strains, locus YIL073C, strain SPO22, stronger effect = lower value 1.01 | S. cerevisiae deletion strains, locus YIL125W, strain kgd1, stronger effect = lower value 0.988 | S. cerevisiae deletion strains, locus YIR030C, strain dcg1, stronger effect = lower value 0.984 | S. cerevisiae deletion strains, locus YJL095W, strain BCK1, stronger effect = lower value 1.02 | S. cerevisiae deletion strains, locus YJL134W, strain LCB3, stronger effect = lower value 1.01 | S. cerevisiae deletion strains, locus YJL168C, strain set2, stronger effect = lower value 0.989 | S. cerevisiae deletion strains, locus YJL187C, strain SWE1 (second series), stronger effect = lower value 1.02 | S. cerevisiae deletion strains, locus YJR043C, strain POL32, stronger effect = lower value 1.01 | [5] 1.04 | S. cerevisiae deletion strains, locus YKL009W, strain mrt4, stronger effect = lower value 0.971 | S. cerevisiae deletion strains, locus YKL068W, stronger effect = lower value 0.994 | S. cerevisiae deletion strains, locus YKL085W, strain MDH1 (second series), stronger effect = lower value 0.988 | S. cerevisiae deletion strains, locus YKL085W, strain MDH1, stronger effect = lower value 0.988 | S. cerevisiae deletion strains, locus YKL190W, strain CNB1, stronger effect = lower value 1 | S. cerevisiae deletion strains, locus YKR001C, strain vps1, stronger effect = lower value 0.993 | S. cerevisiae deletion strains, locus YLR039C, strain RIC1, stronger effect = lower value 1.04 | S. cerevisiae deletion strains, locus YLR058C, strain SHM2, stronger effect = lower value 1.02 | S. cerevisiae deletion strains, locus YLR102C, strain apc9, stronger effect = lower value 0.983 | S. cerevisiae deletion strains, locus YLR262C, strain YPT6, stronger effect = lower value 1.05 | S. cerevisiae deletion strains, locus YLR268W, strain sec22, stronger effect = lower value 0.999 | S. cerevisiae deletion strains, locus YLR330W, strain CHS5, stronger effect = lower value 1.02 | S. cerevisiae deletion strains, locus YLR342W, strain FKS1 (second series), stronger effect = lower value 1.01 | S. cerevisiae deletion strains, locus YLR371W, strain rom2, stronger effect = lower value 0.983 | S. cerevisiae deletion strains, locus YLR418C, strain cdc73, stronger effect = lower value 1.02 | S. cerevisiae deletion strains, locus YML016C, strain PPZ1, stronger effect = lower value 1.02 | S. cerevisiae deletion strains, locus YML032C, strain rad52, stronger effect = lower value 0.986 | S. cerevisiae deletion strains, locus YML124C, strain tub3, stronger effect = lower value 0.995 | S. cerevisiae deletion strains, locus YMR078C, strain ctf18, stronger effect = lower value 0.996 | S. cerevisiae deletion strains, locus YMR223W, strain ubp8, stronger effect = lower value 1 | [6] 1.03 | S. cerevisiae deletion strains, locus YMR307W, strain GAS1, stronger effect = lower value 1.02 | S. cerevisiae deletion strains, locus YNL067W, strain RPL9B, stronger effect = lower value 1.02 | [7] 1.02 | S. cerevisiae deletion strains, locus YNL153C, strain GIM3, stronger effect = lower value 1.02 | S. cerevisiae deletion strains, locus YNL233W, strain BNI4, stronger effect = lower value 1.03 | S. cerevisiae deletion strains, locus YNL250W, strain rad50, stronger effect = lower value 0.992 | S. cerevisiae deletion strains, locus YNL271C, strain bni1, stronger effect = lower value 0.978 | S. cerevisiae deletion strains, locus YNL298W, strain CLA4, stronger effect = lower value 0.998 | S. cerevisiae deletion strains, locus YNL307C, strain MCK1, stronger effect = lower value 0.992 | S. cerevisiae deletion strains, locus YNL322C, strain KRE1, stronger effect = lower value 1.02 | S. cerevisiae deletion strains, locus YNR052C, strain pop2, stronger effect = lower value 0.987 | S. cerevisiae deletion strains, locus YOL006C, strain TOP1, stronger effect = lower value 1.07 | S. cerevisiae deletion strains, locus YOL012C, strain htz1 0.994 | S. cerevisiae deletion strains, locus YOL147C, strain pex11, stronger effect = lower value 0.994 | S. cerevisiae deletion strains, locus YOR061W, strain CKA2, stronger effect = lower value 1.01 | S. cerevisiae deletion strains, locus YOR069W, strain VPS5, stronger effect = lower value 1 | S. cerevisiae deletion strains, locus YOR136W, strain idh2, stronger effect = lower value 0.992 | S. cerevisiae deletion strains, locus YOR144C, strain elg1, stronger effect = lower value 0.996 | S. cerevisiae deletion strains, locus YOR184W, strain ser1, stronger effect = lower value 0.964 | S. cerevisiae deletion strains, locus YOR316C, strain cot1, stronger effect = lower value 0.996 | [8] 1.05 | [9] 1.03 | S. cerevisiae deletion strains, locus YPR119W, strain clb2, stronger effect = lower value 0.997 | S. cerevisiae deletion strains, locus YPR141C, strain kar3, stronger effect = lower value 0.99 | S. cerevisiae deletion strains, locus YPR163C, strain tif3, stronger effect = lower value 0.999 | S. cerevisiae deletion strains, locus YPR167C, strain met16, stronger effect = lower value 0.994 | S. cerevisiae deletion strains, strain wtn01, stronger effect = lower value 0.991 | S. cerevisiae strains, strain wild type, stronger effect = lower value 1.01

CC(C)C[C@H](NC(=O)C1OC1C(=O)O)C(=O)NCCCCN=C(N)N (some centres not stated)
inactive: [1] 1.01 | [10] 0.949 | [11] 0.993 | [2] 0.989 | [12] 1.01 | [13] 0.985 | [3] 0.988 | [4] 1.04 | [6] 0.997 | [7] 0.998 | [14] 0.984 | [15] 0.971 | [16] 1.01 | [17] 0.979 | [8] 1.02 | [9] 0.995

CC(=O)C(C)=O
inactive: [10] 1.01 | [11] 1.01 | [12] 1.03 | [13] 1 | [5] 1.02 | [14] 0.994 | [15] 1.03 | [16] 0.99 | [17] 1.02 | [8] 1.07
